Vif imaging – blocks HIV Vif function. HEK293T cells, Vif self-association by quenched fluorescence, imaging, 24 h. AID 602346. inhibition, % at 7.49 µM. 0.35% of 340,000 active; in the data active = inhibition above about 50%, passing the limit was not always enough
NadD inh – NadD (S. aureus) enzyme inhibition; purified NadD enzyme, colorimetric absorbance read-out; inhibition, % at 20 µM; 0.78% of 360,000 active; AID 602399; in the data active = inhibition above about 26%
NR3A LBD binder – NR3A (human) ligand-binding domain modulation | AID 1259313 | 2.5% of 340,000 active | Tm shift relative to glycine control, % at 25 µM | NR3A LBD differential scanning fluorimetry, Tm shift; 0% = protein alone, 100% = glycine-bound protein;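 active = melting temperature shift of at least 10% of the positive control shift, at one fixed dose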
esBAF inh – blocks esBAF chromatin remodeling in mouse ES cells | Bmi1-luciferase knock-in reporter, 24 h; 100% = twice the neutral-well signal | 2% of 350,000 active | reporter increase, % at 12.5 µM; in the data active = activation above about 40%;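 also: 0% = median of the plate's neutral control wells and 100% = double that signal; a rise in the Bmi1 reporter signal indicates esBAF inhibition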
SKN-1 inh – blocks SKN-1 activity in C. elegans | inhibition, % at 21.8 µM | C. elegans VP596 Pgst-4::GFP/RFP ratio, acrylamide-induced, 24 h | 0.49% of 360,000 active | AID 624304;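 active = interference check ratio from 0.5 to 1.5 plus GFP to RFP signal ratio inhibition reaching or exceeding a fixed threshold, cut at about 30% in these data, passing the limit was not always enough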
SMARCA2 activ – activators of SMARCA2 function. 1% of 370,000 active. activation, % at 9.1 µM. MG213 cells, MMTV-luciferase reporter, dexamethasone, overnight; in the data active = activation above about 7.8%;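 also: 0% = vehicle wells and 100% = reference activator wells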
NadD inh conf – NadD (S. aureus) inhibition, single concentration confirmation; shares compounds with NadD inh; purified S. aureus NadD, colorimetric enzyme assay; inhibition, % at 20 µM; 13% of 2,000 active; AID 624309; in the data active = inhibition mostly above about 42%, no sharp cut-off; inactive = mostly below about 42%
* = called active by the depositor; ? = inconclusive; · = not tested or not shown. In the library only some 5.2% were active in any assay of this set; here they are far more common.

SMILES	Vif imaging	NadD inh	NR3A LBD binder	esBAF inh	SKN-1 inh	SMARCA2 activ	NadD inh conf
O=C1CC(c2ccco2)CC(O)=C1C=NCC1CCNCC1 (stereo unspecified)	-6	34*	-2	-8	12	-1	6
O=C(CC1CC1)Nc1ccc2c(c1)[C@@H]1C[C@@H](CC(=O)N3CCOCC3)O[C@@H](CO)[C@@H]1O2	·	·	·	-1	·	·	·
CC(C)C[C@@H](CN1CCC[C@H]1CN1C(=O)C(=O)NC[C@@H]1Cc1ccc(O)cc1)N1C[C@H](Cc2ccc(O)cc2)N(CC2CCCCC2)C(=O)C1=O	·	32*	·	·	6	-2	30
COc1cccc(C(=O)Oc2c(Br)cc(Br)cc2/C=N/NC(=O)c2cc(C)[nH]n2)c1	·	42*	8	·	-5	-6	8
COc1cccc(OCc2cc(C(=O)N(Cc3ccccc3)CC3CC3)no2)c1	-2	4	-1	-5	14	-2	·
C/C(=N\Nc1nc(C)c(C)s1)c1ccc([N+](=O)[O-])cc1	11	4	1	·	-1	-1	·
CN(C)c1ccc(/C=N/NC(=O)c2nnn(-c3nonc3N)c2CN(C)c2ccccc2)cc1	0	37*	15*	16	2	-2	38
COc1ccccc1NC(=S)NCCc1c[nH]c2ccccc12	-7	-11	7	21	4	1	·
Cc1ccccc1C(=O)N=c1ccn(-c2nc3ccccc3nc2NS(=O)(=O)c2ccc(F)cc2)cc1	-9	30*	-6	3	0	4	56*
O=C(C[C@H]1CC[C@H](NC(=O)CN2CCOCC2)[C@H](CO)O1)NC1CCCCC1	·	·	·	-5	·	·	·
COc1ccccc1N1CCN(c2ncc(C(=O)N3CCN(c4cccc(Cl)c4)CC3)c3ccccc23)CC1	1	34*	0	·	-5	-2	2
CCOC(=O)c1c(C)oc2c1c(C=NCC1CCCO1)c(O)c1ccccc12 (stereo unspecified)	24	-10	-1	-6	2	-2	·
C[C@@H]1CN([C@H](C)CO)C(=O)c2cc(NS(=O)(=O)c3ccc(Cl)cc3)ccc2O[C@@H](C)CCCCO[C@@H]1CN(C)C(=O)NC1CCCCC1	·	·	·	0	·	·	·
O=C1N/C(=C/c2ccc(N3CCCC3)cc2)C(=O)N1c1ccccc1	6	9	-7	·	5	1	·
O=C(C[C@H]1CC[C@H]2[C@@H](COC[C@@H](O)CN2Cc2cc(F)ccc2F)O1)N1CCc2ccccc2C1	·	·	·	7	·	·	·
C[C@@H]1CN([C@@H](C)CO)C(=O)c2cc(/C=C/c3ccccc3)cnc2O[C@H]1CN(C)S(=O)(=O)c1cn(C)cn1	·	·	·	-2	·	·	·
CN1CCN(Cc2nc3ccccc3c(=O)n2Cc2nc(-c3cccc([N+](=O)[O-])c3)cs2)CC1	5	6	-4	·	0	1	·
NS(=O)(=O)c1ccc(N/N=C/c2cn(-c3ccccc3)nc2-c2cccs2)c([N+](=O)[O-])c1	33	36*	3	-2	14	-3	-6
CC(C)(C)OC(=O)[C@H](Cc1ccccc1)NC(=O)c1ncn2c1c(=O)[nH]c1ccc(Br)cc12	-2	40*	·	-2	9	4	4
COc1ccc(/C=C2\Sc3ccc(C(=O)NCCN4CCCCCC4)cc3N(C)C2=O)cc1	-1	47*	-5	-21	-12	3	8
O=C1Nc2cc(C(=O)NCCN3CCCCCC3)ccc2S/C1=C/c1ccccc1F	24	46*	·	-1	11	7	-11
Cc1nc(N2CCN(c3ccccc3)CC2)nc2c1C(=O)CCC2	13	7	-2	4	15	-3	·
C[C@@H]1CCCCO[C@H](CN(C)S(=O)(=O)c2ccc(F)cc2)[C@@H](C)CN([C@H](C)CO)C(=O)c2cc(NC(=O)Nc3ccc(C(F)(F)F)cc3)ccc2O1	-2	35*	·	6	12	-3	-2
COC(=O)CCCC1=CC2=CC(=O)C(C)(OC(=O)c3cccs3)C(=O)C2=CN1Cc1ccc2c(c1)OCO2 (stereo unspecified)	0	36*	-2	-1	-2	1	28
CCn1cc(SCC(=O)Nc2cc(C)on2)c2ccccc21	-6	0	-2	-1	-1	-1	·
SMILES	Vif imaging	NadD inh	NR3A LBD binder	esBAF inh	SKN-1 inh	SMARCA2 activ	NadD inh conf
CCOc1ccc(C(=O)Nc2ccc(N3CCCC3)cc2)cc1	12	35*	-4	38	10	-1	-4
O=C(C[C@H]1CC[C@H]2[C@@H](COC[C@@H](O)CN2Cc2ccc3c(c2)OCO3)O1)Nc1ccc(-c2ccccc2)cc1	·	·	·	5	·	·	·
COc1ccc(/C=C2/SC(=O)N(CCC(=O)Nc3ccc(S(=O)(=O)Nc4nccs4)cc3)C2=O)cc1	0	69*	6	·	-7	1	49*
O=C(c1cc2sccc2n1Cc1ccccc1)N1CCN(c2nc3ccccc3s2)CC1	-28	34*	-1	·	6	-4	21
O=C(Nc1ccc(Oc2ccc(NC(=O)Nc3ccc([N+](=O)[O-])cc3)cc2)cc1)Nc1ccc([N+](=O)[O-])cc1	-1	32*	·	-5	14	-3	-4
N#C/C(=C\c1ccc(Oc2ccc(C(F)(F)F)cc2[N+](=O)[O-])cc1)c1nc2ccccc2[nH]1	-1	40*	5	·	6	3	11
C[C@H]1CCCCO[C@H](CN(C)Cc2ccncc2)[C@@H](C)CN([C@@H](C)CO)C(=O)c2cc(NC(=O)NC3CCCCC3)ccc2O1	·	·	·	-5	·	·	·
Cc1ccccc1NC(=S)NC(=O)/C=C/c1ccco1	5	10	-4	-8	0	0	·
O=C(CN1C(=O)NC2(CCc3ccccc32)C1=O)NCc1ccc(F)cc1 (stereo unspecified)	-1	-4	-2	-6	8	0	·
O=C(O)c1cccc(NC(=S)NC(=O)c2ccc(-c3ccc(Cl)cc3)o2)c1	0	38*	-15	?	4	6	20
O=C(Nc1nc(-c2ccccn2)cs1)c1ncc(Cl)c(Cl)c1Cl	-6	36*	-2	-10	2	3	5
COc1ccc2oc(=O)c(-c3csc(Nc4cccc(O)c4)n3)cc2c1	2	35*	27*	·	8	3	59*
Clc1ccc(-c2ccc(/C=N/Nc3nncc(-c4ccccc4)n3)o2)cc1	-2	38*	-2	-4	-8	-2	13
O=C(Nc1ccc2c(c1)OCO2)N[C@@H]1CC[C@H](CCNC(=O)C2CCOCC2)O[C@@H]1CO	·	·	·	-1	·	·	·
O=c1nc2s/c(=C\c3ccc(-c4ccccc4[N+](=O)[O-])o3)c(=O)n2nc1-c1ccccc1	-1	36*	-7	12	11	-1	5
